Most compounds without a hit are left out; they make up all but 18% or so of the library.
RORg inh: inhibitors of mouse ROR gamma transcriptional activity | P51450 | Drosophila S2 Gal4-RORgamma UAS-luciferase reporter, 20 h | Potency, µM (top dose mostly 53.6 µM), most hits filed as inhibitors | 310,000 tested, 5.4% active; note: nearly all actives have a fitted effect of over 60% in size
Target sequence (P51450 whole entry, looked up, the tested form may be a part): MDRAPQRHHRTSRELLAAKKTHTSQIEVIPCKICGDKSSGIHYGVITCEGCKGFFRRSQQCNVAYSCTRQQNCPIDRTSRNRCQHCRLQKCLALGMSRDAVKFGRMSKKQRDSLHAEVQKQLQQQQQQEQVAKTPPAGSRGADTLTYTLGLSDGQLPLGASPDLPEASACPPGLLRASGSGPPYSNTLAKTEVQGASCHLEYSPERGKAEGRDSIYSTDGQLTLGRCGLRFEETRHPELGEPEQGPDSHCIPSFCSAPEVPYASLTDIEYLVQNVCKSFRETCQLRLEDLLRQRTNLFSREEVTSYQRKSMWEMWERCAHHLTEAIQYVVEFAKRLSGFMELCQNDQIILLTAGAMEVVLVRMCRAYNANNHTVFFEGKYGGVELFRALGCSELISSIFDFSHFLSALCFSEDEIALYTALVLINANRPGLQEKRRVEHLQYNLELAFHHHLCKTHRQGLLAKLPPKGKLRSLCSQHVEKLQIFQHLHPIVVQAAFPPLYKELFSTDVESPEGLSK
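A Gal4/UAS one-hybrid system in insect cells: metallothionein-promoter Gal4–ROR gamma fusion plus Photinus luciferase reporter. Copper sulfate 700 uM final, 20 hr ambient incubation, luminescent detection after 10 min with reagent.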
TDP1 cell CPT: growth inhibition of DT40 Tdp1-/-;hTDP1 cells with camptothecin (screen for TDP1 inhibitors); chicken DT40 Tdp1-/-;hTDP1 cells + 20 nM CPT, ATP luminescence, 48 h; Potency, µM (series often up to 46.2 µM), most hits filed as inhibitors; 420,000 tested, 12% active; AID 686979; note: nearly all actives have a fitted effect of over 55% in size
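Chicken DT40 Tdp1-/- cells complemented with human TDP1, 400 cells/well, exposed to compounds plus 20 nM camptothecin for at least 48 h at 37 C; viability read as ATP content by CellTiter-Glo luminescence.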
IL1B secr inh: inhibitors of inflammasome signaling (IL-1 beta secretion). THP-1 LPS/ATP IL-1B secretion, AlphaLISA, 16 h; hits give low values. activity change, % at 57.5 µM. 360,000 tested, 4.7% active. AID 743279; in the data active = activity change below about -50%; inconclusive = mostly about -30% to -49%
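Secreted IL-1B measured by AlphaLISA bead assay after 16 h compound exposure of THP-1 cells; compounds (final up to 57.5 uM) added 1 h before LPS (250 ng/mL) and ATP (1.25 mM) stimulation; lower signal means less secretion.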
DT40 TDP1 no CPT: qHTS for Inhibitors of human tyrosyl-DNA phosphodiesterase 1 (TDP1): qHTS in cells in absence of CPT. AID 686978, 2013. Potency, µM (titrated, usually from 46.2 µM), actives largely listed as inhibitors. DT40 Tdp1-/- hTDP1 cells, no CPT, ATP luminescence, 48 h. 420,000 tested, 15% active; note: nearly all actives have a fitted effect of over 55% in size
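Growth kinetics read by CellTiter-Glo luminescence after ≥48 hr at 37 °C. Cells: DT40 Tdp1-/- stably carrying human TDP1, 400 per well, compound exposure in the absence of CPT (DMSO vehicle).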
VP16 counter: Gal4-VP16 reporter inhibition counter-screen. Drosophila S2 Gal4-VP16 UAS-luciferase, luminescence, 20 h. Potency, µM (top dose mostly 53.6 µM), most hits filed as inhibitors. 310,000 tested, 3.5% active;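 note: Gal4-VP16 expression switched on by copper sulfate through the metallothionein promoter; nearly all actives have a fitted effect of over 50% in size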
LDHA block: inhibitors of human lactate dehydrogenase A; P00338; purified LDHA, NADH/diaphorase-resazurin fluorescence; hits give low values; activity change, % (values are at about 110 or 230 µM); 480,000 tested, 0.15% active; AID 1347041; in the data active = activity change below about -30%; inconclusive = mostly about -25% to -30%
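Human LDH5 at 2 nM final in Tris HCl pH 7.4 with 0.06 mM NADH and 0.2 mM pyruvate, reacted 5 minutes at room temperature. Remaining NADH coupled via diaphorase/resazurin; resorufin fluorescence read at 0 and 20 minutes, normalized to enzyme-free and DMSO wells.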
A number is an active result; i = inactive; ? = inconclusive; nt = not tested or not shown; [ ] = another dose, or the depositor's remark. Unless noted, calls come from the whole dose curve; as a rule, active = well fitted curve in the direction sought with a large enough effect; inconclusive = small, poorly fitted or top-dose-only effect, or another doubt; inactive = no such curve, though single readings can be large; an effect the other way counts as inactive or inconclusive.

SMILES | RORg inh | TDP1 cell CPT | IL1B secr inh | DT40 TDP1 no CPT | VP16 counter | LDHA block
CCOc1cc(/C=C2/NC(=O)NC2=O)ccc1OCc1cccc(F)c1 | nt | nt | nt | nt | nt | i
CCCCN(C)C(=O)C1CCCN(c2ncnc3onc(C)c23)C1 (stereo not drawn) | nt | 5.2µM | nt | 1.8µM | nt | i
Cc1ccc(-n2nnnc2C(C)(C)N2CCOCC2)cc1 | nt | nt | nt | nt | nt | i
Cc1ccccc1OCC(O)Cn1c(SC(C)C)nc2c1c(=O)[nH]c(=O)n2C (stereo not drawn) | i[10 µM] | ? | i | ? | i | i
Cn1nc(C(F)(F)F)c(Br)c1C(=O)Nc1sc2c(c1C(N)=O)CCC2 | nt | nt | nt | nt | nt | i
COCCNC(=O)c1ccc(CS(=O)(=O)c2ccccc2)o1 | i | 18µM | i | 16µM | i | i
CC(O)(c1ccc(F)c(F)c1)c1nc(-c2cc3ccccc3o2)cs1 (stereo not drawn) | nt | ? | i | 14.6µM | nt | i
Cc1cc(=O)oc2c(C)c(OCC(=O)NC3CCS(=O)(=O)C3)ccc12 (stereo not drawn) | nt | nt | nt | nt | nt | i
CN(CC(=O)Nc1ccc(F)cc1)C(=O)c1ccccc1Sc1ccccc1C#N | nt | ? | i | ? | nt | i
Cc1cccc(C)c1NC(=O)c1cccc2c1C(=O)N(C1CCCCC1)C2 | i | 7.3µM | -62 | 16µM | i | i
COc1ccc(/C=N/OC(=O)COc2cc(C)cc(C)c2)cc1COc1ccc(F)cc1 | nt | nt | nt | nt | nt | i
COC(=O)c1cc(NC(=O)CC2SC(=Nc3ccccc3)N(CCc3c[nH]c4ccccc34)C2=O)cc(C(=O)OC)c1 (stereo not drawn) | i | 16µM | i | ? | i | i
CC(=O)c1c(N2CCCC2)[nH]c(-c2ccccc2)nc1=S | 5.62µM | ? | i | ? | 7.94µM | i
O=c1c2cc(NC(=S)N3CCCC3)ccc2nc2n1CCCCC2 | i | i | i | i | i | i
CC(=O)c1c(C)[nH]c(C(=O)Cn2nnc(-c3ccc(C(C)C)cc3)n2)c1C | nt | nt | nt | nt | nt | i
COc1ccccc1-c1oc2ccccc2c(=O)c1O | 20µM | ? | nt | ? | i | nt
Nc1nonc1-c1nc2ccccc2n1CC(=O)Nc1ccccc1 | i | 6.5µM | i | ? | i | i
CCCc1c(C(=O)OCC)[nH]c2c1C(=O)CC(c1ccc(N(C)C)cc1)C2 (stereo not drawn) | nt | nt | nt | nt | nt | i
CC(=O)Nc1ccc(S(=O)(=O)N2CCN=C2SCc2ccc(C)cc2)cc1 | ? | ? | i | ? | i | i
COC(=O)c1sc(N)c(C#N)c1C | nt | nt | nt | nt | nt | i
CC(=O)Nc1cccc(-c2ccnc3c2CC(C)(C(=O)NCc2ccncc2)O3)c1 (stereo not drawn) | nt | 21µM | i | 18µM | nt | i
Cc1cccc(C(=O)OCC(=O)N(C)C(c2ccccc2)c2ccccc2)c1[N+](=O)[O-] | nt | 11.6µM | i | 7.31µM | nt | i
Cc1nc(C)c(CCC(=O)Nc2ccccc2Cl)c(=O)[nH]1 | nt | nt | nt | nt | nt | i
Cc1noc(C)c1C(=O)Nc1nc(C23CC4CC(CC(C4)C2)C3)cs1 | ? | ? | -58.4 | 18.4µM | 22.4µM | i
CCCCN1C(=O)/C(=C(/C#N)C(=O)N2CCCC2)c2ccccc21 | i | 16µM | i | 21µM | i | i
SMILES | RORg inh | TDP1 cell CPT | IL1B secr inh | DT40 TDP1 no CPT | VP16 counter | LDHA block
CC(C)Cn1c(-c2ccccc2)cnc1SC(C)C(=O)NC(N)=O (stereo not drawn) | nt | nt | nt | nt | nt | i
COc1ccc2oc3ccccc3c(=O)c2c1 | i | i | i | i | i | i
CC1(C)CC(NC(=S)Nc2ccccc2F)CC(C)(C)N1 | nt | nt | nt | nt | nt | i
O=S(=O)(c1cccc(F)c1)N1CCC(Oc2ccc(-n3cnnn3)cc2)CC1 | nt | 16µM | nt | 15µM | nt | i
CCS(=O)(=O)NC(C)C(c1cccs1)N1CCN(C)CC1 (stereo not drawn) | i | i | i | i | i | i
O=C(NC1CCCCC1)c1ccc(Cn2c(SCc3ccc(F)cc3)nc3cccnc32)cc1 | nt | i | nt | i | nt | i
CCCCCc1nc2c(c3c1CCCC3)CCCC2 | i | ? | i | ? | i | i
COc1ccccc1Nc1nn2c(=O)c3ccc(C(=O)NC4CCC(C)CC4)cc3nc2s1 (stereo not drawn) | nt | 5.8µM | nt | 5.2µM | nt | i
COc1ccccc1/C=C/C(=O)NC(=S)NC(C)C | ? | ? | i | 16µM | i | i
O=C(Nc1ccc(-c2ccccc2)cc1)c1ccccc1F | nt | nt | nt | nt | nt | i
O=[N+]([O-])c1ccc(-c2ccc(/C=N/Nc3nc(N4CCCC4)nc(N4CCCC4)n3)o2)cc1 | ? | 15µM | i | 4.6µM | i | i
Cc1nc(/C=C/c2ccc(Cl)cc2)sc1C(=O)O | nt | nt | nt | nt | nt | i
COc1cccc(-c2nc(S(=O)(=O)c3ccccc3)c(N3CCC(C)CC3)o2)c1 | nt | ? | nt | 8.2µM | nt | i
COc1ccc(C(=O)NCCNC(=O)c2ccc(OC)cc2)cc1 | nt | i | i | i | nt | i
COc1ccccc1N(CC(=O)Nc1ccccc1)S(=O)(=O)c1cccs1 | nt | i | i | ? | nt | i
O=S(=O)(Cc1ccccc1)NC1c2ccccc2Oc2ccccc21 | nt | 15µM | i | 21µM | nt | i
CCC(CC)COC(=O)C1=C(C)NC(=O)NC1c1ccc(N(C)C)cc1 (stereo not drawn) | i | ? | ? | 21µM | i | i
c1ccc(CNc2nc(N3CCN(Cc4ccccc4)CC3)nc3ccccc23)cc1 | i | ? | nt | 16µM | i | i
COc1ccc(S(=O)(=O)Nc2ccccc2CCc2nc3ccccc3n2C)cc1OC | nt | nt | nt | nt | nt | i
O=C1/C(=C/c2ccccn2)SC(=S)N1Nc1ncc(C(F)(F)F)cc1Cl | nt | 8.2µM | i | ? | nt | i
Cc1ccccc1OCCCn1c(CCNC(=O)C2CCCCC2)nc2ccccc21 | nt | 13µM | nt | 16µM | nt | i
CN(C)c1ccc(NC(=O)/C=C/c2ccccc2)cc1 | nt | nt | nt | nt | nt | i
Cc1c2cnn(-c3ccccc3)c(=O)c2c(C)n1CCCC(=O)Nc1cc(F)ccc1F | nt | i | nt | ? | nt | i
O=C(c1ccc(Cl)cc1)c1ccccc1C(=O)N1CCN(C(=O)C2CC2)CC1 | nt | nt | nt | nt | nt | i
CCCCn1c(O)c(N=NC(=O)c2ccco2)c2ccccc21 | i | ? | i | 18µM | i | i
COC(=O)c1c(NC(=O)CC2SC(N)=NC2=O)sc2c1CCC(C(C)(C)C)C2 (stereo not drawn) | ? | ? | -53 | ? | i | i
O=C(CSc1nnc2scc(-c3ccccc3)n12)N1CCN(Cc2ccccc2)CC1 | 8.9µM | i | ? | ? | i | i

Source: PubChem
